“And” between values parts separate entries of the source, which are not always exact repeats. Equal entries are not always repeated. Results filed as inconclusive are left out. The source made the active and inactive calls. Unless noted, calls follow the shape of the dose curve; as a rule, active = well fitted curve in the direction sought with a large enough effect in the repeat runs; inconclusive = weak or mixed curves; inactive = flat fitted curve, though single readings scatter.
Experiments:
[1] = qHTS assay to test for compound auto fluorescence at 535 nm (green) in HEK293 cells (AID 720680); details: green autofluorescence 485/535 nm; series mostly up to 91.3 µM
[2] = qHTS assay to test for compound auto fluorescence at 460 nm (blue) in HEK293 cell free culture (AID 720681); details: cell-free medium, autofluorescence 405/460 nm (blue); series mostly up to 91.3 µM
How it was run: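 Blue fluorescence (Ex 405/Em 460 nm, triamterene-equivalent) was read immediately after pin transfer of compound or DMSO into medium (DMEM, 10% FBS) without cells.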

[3] = qHTS assay to test for compound auto fluorescence at 535 nm (green) in HEK293 cell free culture (AID 720682); details: cell-free medium, green autofluorescence 485/535 nm, hits give high values; series mostly up to 91.3 µM
How it was run: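 Fluorescein serves as the green reference fluorophore; each compound's intrinsic emission at 535 nm (excitation 485 nm) is reported as an equivalent amount of that dye, measured in serum-containing DMEM without cells.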

[4] = qHTS assay to test for compound auto fluorescence at 590 nm (red) in HEK293 cell free culture (AID 720683); details: cell-free medium autofluorescence, Ex540/Em590 red; series mostly up to 91.3 µM
How it was run: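 Red-channel autofluorescence of compounds in culture medium (DMEM, 10% FBS), no cells, measured at 540/590 nm. Rose Bengal sodium is the reference fluorophore for equivalence.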

[5] = qHTS assay to test for compound auto fluorescence at 590 nm (red) in HepG2 cell free culture (AID 720684); details: cell-free medium autofluorescence, red 540/590 nm; series mostly up to 91.3 µM
How it was run: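 Steps: dispense MEM/10% FBS medium, no cells; pin compound or DMSO vehicle; read red channel, Ex/Em 540/590 nm. Output given as Rose Bengal sodium equivalents.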

[6] = qHTS assay to test for compound auto fluorescence at 460 nm (blue) in HepG2 cell free culture (AID 720685); details: Cell-free culture medium, blue autofluorescence 405/460 nm; series mostly up to 91.3 µM
How it was run: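 Compound (23 nL) or DMSO pinned into cell-free MEM with 10% FBS; blue fluorescence read at 405/460 nm excitation/emission, expressed as auto-fluorescence equivalency to triamterene.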

[7] = qHTS assay to test for compound auto fluorescence at 535 nm (green) in HepG2 cell free culture (AID 720686); details: Cell-free medium, green autofluorescence 485/535 nm; series mostly up to 91.3 µM
[8] = qHTS assay to test for compound auto fluorescence at 460 nm (blue) in HepG2 cells (AID 720687); details: autofluorescence 405/460 nm, 1 h; series mostly up to 91.3 µM
How it was run: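 Blue-channel autofluorescence (Ex/Em 405/460 nm, triamterene-equivalent) was measured after 1 hr compound exposure at 37 C, 5% CO2. Cells were HepG2, plated overnight at 37 C in MEM plus 10% FBS.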

[9] = biological target: Glucocorticoid receptor (Homo sapiens) (UniProt P04150); assay: qHTS assay to identify small molecule agonists of the glucocorticoid receptor (GR) signaling pathway (AID 720691; active = well fitted activation curve with a large enough effect in the signal ratio in the repeat runs, not every such curve was filed as active; the % refers to the signal ratio); details: GR-bla HeLa, beta-lactamase reporter ratio, 18 h; series mostly up to 62.4 µM
Sequence of Glucocorticoid receptor (Homo sapiens) (P04150 whole entry, looked up): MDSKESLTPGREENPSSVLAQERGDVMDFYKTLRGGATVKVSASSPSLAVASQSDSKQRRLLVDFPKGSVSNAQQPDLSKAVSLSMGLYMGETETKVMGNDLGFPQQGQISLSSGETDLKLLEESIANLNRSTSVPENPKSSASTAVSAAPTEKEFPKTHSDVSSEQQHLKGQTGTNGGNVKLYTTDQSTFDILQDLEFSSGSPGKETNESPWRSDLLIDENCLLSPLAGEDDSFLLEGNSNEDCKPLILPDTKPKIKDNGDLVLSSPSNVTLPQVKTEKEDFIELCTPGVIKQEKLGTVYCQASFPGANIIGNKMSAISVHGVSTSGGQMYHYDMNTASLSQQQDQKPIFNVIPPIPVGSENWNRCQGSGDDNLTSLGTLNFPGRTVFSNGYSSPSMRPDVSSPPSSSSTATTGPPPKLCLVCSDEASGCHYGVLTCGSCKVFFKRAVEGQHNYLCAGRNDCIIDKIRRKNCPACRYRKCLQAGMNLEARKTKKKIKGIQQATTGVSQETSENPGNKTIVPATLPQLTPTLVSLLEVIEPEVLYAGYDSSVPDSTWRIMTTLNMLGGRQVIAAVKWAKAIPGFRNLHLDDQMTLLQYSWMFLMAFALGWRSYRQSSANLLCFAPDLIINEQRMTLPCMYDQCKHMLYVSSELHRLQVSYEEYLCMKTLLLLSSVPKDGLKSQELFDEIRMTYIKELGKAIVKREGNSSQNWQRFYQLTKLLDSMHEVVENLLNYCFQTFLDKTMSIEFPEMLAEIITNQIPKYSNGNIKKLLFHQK
How it was run: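 Beta-lactamase reporter activity, read as fluorescence intensity, was measured in GR-bla HeLa cells exposed to compounds for 18 h at 37 C and then loaded with LiveBLAzer B/G FRET substrate for 2 h at room temperature.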

[10] = biological target: Glucocorticoid receptor (Homo sapiens) (UniProt P04150); assay: qHTS assay to identify small molecule antagonists of the glucocorticoid receptor (GR) signaling pathway (AID 720692; active = well fitted inhibition curve with a large enough effect in the signal ratio in the repeat runs, not every such curve was filed as active; the % refers to the signal ratio; also: potency is read from the fitted curve at half-maximal effect); details: GR-bla HeLa, beta-lactamase FRET ratio, dexamethasone-stimulated, 18 h; series mostly up to 58.5 µM
How it was run: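 Fluorescence from cleaved LiveBLAzer B/G FRET substrate reports GRE-driven beta-lactamase in HeLa cells; compounds are tested against 5 nM dexamethasone (final) over 18 h at 37 C, substrate incubation 2 h at room temperature.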

Measured: Potency

C1CNCCN1
inactive: [1] | [2] | [3] | [4] | [5] | [6] | [7] | [8] | [9] | [10]

CCCCC/C(C=O)=C\c1ccccc1
inactive: [1] | [2] | [3] | [4] | [5] | [6] | [7] | [8] | [9] | [10]

CCOC(=O)C(C)(C)Oc1ccc(Cl)cc1
inactive: [1] | [2] | [3] | [4] | [5] | [6] | [7] | [8] | [10]

CC(C)=CCC/C(C)=C/CO
inactive: [1] | [2] | [3] | [4] | [5] | [6] | [7] | [8] | [9] | [10]

Cc1cnc(NC(=O)C2=C(O)c3ccccc3S(=O)(=O)N2C)s1
inactive: [1] | [2] | [3] | [4] | [5] | [6] | [7] | [8] | [9] | [10]

CCCCNC(=O)NS(=O)(=O)c1ccc(N)cc1
inactive: [1] | [2] | [3] | [4] | [5] | [6] | [7] | [8]

COC(=O)c1ccc(C=O)cc1
inactive: [1] | [2] | [3] | [4] | [5] | [6] | [7] | [8] | [10]

NC(=O)NO
inactive: [1] | [2] | [3] | [4] | [5] | [6] | [7] | [8] | [10]

O=C(O)CN(CC(=O)O)CC(=O)O
inactive: [1] | [2] | [3] | [4] | [5] | [6] | [7] | [8] | [10]

c1ccc2[nH]c(-c3cscn3)nc2c1
inactive: [1] | [2] | [3] | [4] | [5] | [6] | [7] | [8] | [9] | [10]

CC(=O)c1ccc(S(=O)(=O)NC(=O)NC2CCCCC2)cc1
inactive: [1] | [2] | [3] | [4] | [5] | [6] | [7] | [8] | [10]

O=C(O)CCCCC1CCSS1 (configuration not stated)
inactive: [1] | [2] | [3] | [4] | [5] | [6] | [7] | [8] | [9] | [10]

CCN1CCCC1=O
inactive: [1] | [2] | [3] | [4] | [5] | [6] | [7] | [8] | [9] | [10]

N[C@@H](Cc1c[nH]c2ccc(O)cc12)C(=O)O
inactive: [1] | [2] | [3] | [4] | [5] | [6] | [7] | [8] | [10]

CCCCCCCCCCCCCC(=O)OC(C)C
inactive: [1] | [2] | [3] | [4] | [5] | [6] | [7] | [8] | [10]

NC(=O)OCC(COC(N)=O)c1ccccc1
inactive: [1] | [2] | [3] | [4] | [5] | [6] | [7] | [8] | [10]

C[C@]12C[C@H](O)[C@H]3[C@@H](CCC4=CC(=O)CC[C@@]43C)[C@@H]1CC[C@@H]2C(=O)CO
inactive: [1] | [2] | [3] | [4] | [5] | [6] | [7] | [8]
active: [10] 674 nM and 390 nM

O=c1cc[nH]c(=O)[nH]1
inactive: [1] | [2] | [3] | [4] | [5] | [6] | [7] | [8] | [10]

CC(=O)Oc1ccccc1C(=O)O
inactive: [1] | [2] | [3] | [4] | [5] | [6] | [7] | [8] | [10]

Cc1cccc(Nc2cc(Cl)nc(SCC(=O)O)n2)c1C
inactive: [1] | [2] | [3] | [4] | [5] | [6] | [7] | [8] | [10]

C=C(C)OC(C)=O
inactive: [1] | [2] | [3] | [4] | [5] | [6] | [7] | [8] | [10]

CCCCOCCOCCSC#N
inactive: [1] | [2] | [3] | [4] | [5] | [6] | [7] | [8] | [10]

CC(=O)CCC(C)C
inactive: [1] | [2] | [3] | [4] | [5] | [6] | [7] | [8] | [10]

C[C@]12CC[C@@H]3c4ccc(O)cc4C[C@@H](CCCCCCCCCS(=O)CCCC(F)(F)C(F)(F)F)[C@H]3[C@@H]1CC[C@@H]2O (some centres not stated)
active: [10] 1.23 µM
inactive: [1] | [2] | [3] | [4] | [5] | [6] | [7] | [8]

COc1ccc(O)cc1
inactive: [1] | [2] | [3] | [4] | [5] | [6] | [7] | [8] | [10]

CCCCCCCCCCCCCCCCCC(=O)OCC(O)CO (configuration not stated)
inactive: [1] | [2] | [3] | [4] | [5] | [6] | [7] | [8] | [10]

CN(C)Cc1cc(CN(C)C)c(O)c(CN(C)C)c1
inactive: [1] | [2] | [3] | [4] | [5] | [6] | [7] | [8] | [10]

CC1=C(/C=C/C(C)=C/C=C/C(C)=C/C(=O)O)C(C)(C)CCC1
active: [10] 54.9 µM
inactive: [1] | [2] | [3] | [4] | [5] | [6] | [7] | [8]

CCc1cc(C(N)=S)ccn1
inactive: [1] | [2] | [3] | [4] | [5] | [6] | [7] | [8] | [10]

CN/C(=C\[N+](=O)[O-])NCCSCc1ccc(CN(C)C)o1
inactive: [1] | [2] | [3] | [4] | [5] | [6] | [7] | [8] | [10]

NCCNc1cccc2ccccc12
inactive: [1] | [2] | [3] | [4] | [5] | [6] | [7] | [8] | [10]

C#C[C@]1(O)CC[C@H]2[C@@H]3CCc4cc(O)ccc4[C@H]3CC[C@@]21C
inactive: [1] | [2] | [3] | [4] | [5] | [6] | [7] | [8]
active: [10] 1.54 µM

COC1=CC(=O)C[C@@H](C)[C@]12Oc1c(Cl)c(OC)cc(OC)c1C2=O
inactive: [1] | [2] | [3] | [4] | [5] | [6] | [7] | [8] | [10]

NC(N)=NC(N)=NCCc1ccccc1
inactive: [1] | [2] | [3] | [4] | [5] | [6] | [7] | [8] | [10]

Cn1cnc2c1c(=O)[nH]c(=O)n2C
inactive: [1] | [2] | [3] | [4] | [5] | [6] | [7] | [8] | [10]

CC(C)Cc1ccc(C(C)C(=O)O)cc1 (configuration not stated)
inactive: [1] | [2] | [3] | [4] | [5] | [6] | [7] | [8] | [10]

CCCCCCCC(=O)OCC(O)CO (configuration not stated)
inactive: [1] | [2] | [3] | [4] | [5] | [6] | [7] | [8] | [10]

Cc1ccc(O)c(-n2nc3ccccc3n2)c1
inactive: [1] | [2] | [3] | [4] | [5] | [6] | [7] | [8] | [10]

CCCCOCCOCCOC(C)=O
inactive: [1] | [2] | [3] | [4] | [5] | [6] | [7] | [8] | [10]

OCCCc1ccccc1
inactive: [1] | [2] | [3] | [4] | [5] | [6] | [7] | [8] | [10]

COC(=O)c1ccc(O)cc1
inactive: [1] | [2] | [3] | [4] | [5] | [6] | [7] | [8] | [10]

CC1=NN(c2ccccc2)C(=O)C1
inactive: [1] | [2] | [3] | [4] | [5] | [6] | [7] | [8] | [10]

O=C(OCc1ccccc1)c1ccccc1
inactive: [1] | [2] | [3] | [4] | [5] | [6] | [7] | [8] | [10]

N[C@@H](Cc1c[nH]c2ccccc12)C(=O)O
inactive: [1] | [2] | [3] | [4] | [5] | [6] | [7] | [8] | [10]

— PubChem BioAssay (Tox21)
